Measured values: PubChem BioAssay (NCI)
This is part of a sample that, as a whole, favours compounds with a hit. Of some 79,000 tested, about 15% had one in any assay. Calls of active or inactive are those of the source. Rule as the data show it: active = growth inhibition above about 70%; inactive = the rest.

Tests used:
[1] = NCI Yeast Anticancer Drug Screen. Data for the rad50 strain (AID 155);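 also: 0% = growth of vehicle-only cultures of the same strain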; details: S. cerevisiae rad50 strain growth inhibition; at 50.0 µM; active compounds read high
Procedure, shortened: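 Relative growth inhibition (compound vs vehicle) was measured in yeast with a defined repair-gene alteration.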

[2] = NCI Yeast Anticancer Drug Screen. Data for the mec2-1 strain (AID 157); details: S. cerevisiae mec2-1 strain, at 50.0 µM, active compounds read high
Procedure, shortened: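 Test agents were screened against the mec2-1 yeast strain, with defined DNA repair or cell cycle alteration. Growth was scored as inhibition against vehicle-only controls.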

[3] = NCI Yeast Anticancer Drug Screen. Data for the sgs1 mgt1 strain (AID 161);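 also: 0% = growth of cultures given vehicle only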; details: S. cerevisiae sgs1 mgt1 strain, at 50.0 µM, active compounds read high
Procedure, shortened: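 Test agents were incubated with a DNA-repair-mutant yeast strain. Growth was then read and compared against vehicle-treated controls.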

[4] = NCI Yeast Anticancer Drug Screen. Data for the cln2 rad14 strain (AID 165);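 also: 0% = growth equal to vehicle treated cultures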; details: S. cerevisiae cln2 rad14 strain, at 50.0 µM, active compounds read high
Procedure, shortened: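 Growth of compound-exposed yeast (cln2 rad14 genotype) measured and expressed as inhibition relative to vehicle.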

[5] = NCI Yeast Anticancer Drug Screen. Data for the bub3 strain (AID 167); details: S. cerevisiae bub3 mutant strain, at 50.0 µM, active compounds read high
Procedure, shortened: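 Screening used yeast with an engineered genetic alteration affecting cell cycle control. Compound-exposed cultures were compared with vehicle cultures, and reduced growth was taken as inhibition.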

[6] = NCI Yeast Anticancer Drug Screen. Data for the mlh1 rad18 strain (AID 175); details: S. cerevisiae mlh1 rad18 strain growth inhibition; at 50.0 µM; active compounds read high
Procedure, shortened: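 In this whole-cell yeast screen, a strain with altered DNA damage repair is challenged with compound, and its growth is measured against matched vehicle-treated controls.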

Measured: growth inhibition

Cn1ncc2c(=O)[nH]c(NCCO)nc21
inactive: [1] 3.3% | [2] 1.25% | [3] 0.9% | [4] -16.9% | [5] 8.7% | [6] 0.4%

Cn1c(=O)c2[nH]c(NCc3ccccc3)nc2n(C)c1=O
inactive: [1] 27.4% | [2] -3.9% | [3] 0.7% | [4] -35.2% | [5] 0.4% | [6] -0.2%

Cc1cc(N(CCC#N)CCC#N)ccc1/C=C1N=C(/C=C\c2ccccc2)OC\1=O
inactive: [1] 5.5% | [2] -8.5% | [3] 5.5% | [4] 12.2% | [5] 10.3% | [6] 5.3%

CCN(CC)CCNc1ccc(N)c2sc3ccccc3c(=O)c12
inactive: [1] 8.45% | [2] 3.8% | [3] -18.7% | [4] -8.25% | [5] -37.6% | [6] -29.1%

CC(SC(=S)Nc1ccc(Cl)cc1)C(=O)O (stereo not drawn)
inactive: [1] 39.5% | [2] 1.15% | [3] 24.8% | [4] -42% | [5] 4.8% | [6] 12.3%

O=C(/C=N\O)Nc1ccccc1O
inactive: [1] 2.6% | [2] 4.3% | [3] -24.4% | [4] -11.6% | [5] -5.15% | [6] -1.9%

CCc1c(O)cc(=O)oc1-c1ccc(OC)c(OC)c1
inactive: [1] 21% | [2] -16.2% | [3] 2.15% | [4] 6.05% | [5] -6.9% | [6] -26.6%

S=C(NCN1CCOCC1)NCN1CCOCC1
inactive: [1] -14.8% | [2] 5.75% | [3] -5.2% | [4] -2.7% | [5] 2.05% | [6] -16%

NS(=O)(=O)c1ccc(N=C2C=CC(=O)C=C2)cc1
inactive: [1] 13.6% | [2] 4.5% | [3] -0.2% | [4] -36.4% | [5] -4.05% | [6] -3.95%

CCCCCCCCCCCCCCCCCCOc1c(Cl)c(Cl)c(Cl)c(Cl)c1Cl
inactive: [1] 15.1% | [2] -1.55% | [3] -8.25% | [4] -25.9% | [5] -7.4% | [6] -8.1%

ClNc1nc(NCl)nc(NCl)n1
inactive: [1] -17.7% | [2] -25.8% | [3] -5.1% | [4] 2% | [5] -9.8% | [6] -19.1%

Oc1c(Cl)cccc1CN1CCOCC1
inactive: [1] 26.1% | [2] 6.15% | [3] 30.5% | [4] 25.1% | [5] -9.35% | [6] 33%

COc1ccc(OC)c(CCCC(=O)O)c1
inactive: [1] 9.6% | [2] 7.65% | [3] 2.7% | [4] 4.35% | [5] 2.05% | [6] -8.7%

CN=C1CC2CCCC1C2 (stereo not drawn)
inactive: [1] -15.7% | [2] 0.85% | [3] -5.8% | [4] -6.1% | [5] -7.95% | [6] -15.4%

O=C1CCCC(c2ccccc2)O1 (stereo not drawn)
inactive: [1] -3.1% | [2] -14.2% | [3] 5.2% | [4] -67.5% | [5] -27.4% | [6] 14.7%

C/C(=N\NC(N)=O)C(C)(C)O
inactive: [1] 26.8% | [2] 16.9% | [3] 7.7% | [4] 12.4% | [5] 11.5% | [6] 13.6%

CCNC(=O)c1cc2ccccc2cc1O
inactive: [1] 1.4% | [2] -6.85% | [3] -6.5% | [4] -46% | [5] -15.7% | [6] 6.55%

CCCCCCCCCCCCOc1ccc(Sc2ccc(OCCCCCCCCCCCC)cc2C)c(C)c1
inactive: [1] -16.2% | [2] -8.05% | [3] -0.95% | [4] -26.2% | [5] 6.35% | [6] -11.2%

CC(C)(C)C1=CC(=O)CCC1
inactive: [1] -37.6% | [2] -31.2% | [3] -16.4% | [4] -8.1% | [5] -26.9% | [6] 5.65%

O=NN(CCCl)C(=O)NC1CCC(CC2CCC(NC(=O)N(CCCl)N=O)CC2)CC1 (stereo not drawn)
inactive: [1] 24.9% | [2] 5.6% | [3] 8.05% | [4] 29.5% | [5] -6.45% | [6] 10.6%

CCOc1cc(C(=O)O)cc(OCC)n1
inactive: [1] -0.1% | [2] -9.45% | [3] 9.2% | [4] -29.4% | [5] 8.95% | [6] 3.05%

O=S(=O)(/C=C/c1ccc(Cl)cc1Cl)Cc1ccccc1CS(=O)(=O)/C=C/c1ccc(Cl)cc1Cl
inactive: [1] 4.85% | [2] 5.3% | [3] -27.6% | [4] -20.8% | [5] 6.95% | [6] -9.15%

CCS1=C2C(=O)CC(C)(C)CC2=Nc2ccccc21 (stereo not drawn)
inactive: [1] 7.2% | [2] -0.15% | [3] 18.9% | [4] -8.05% | [5] 17.9% | [6] -31.1%

COc1ccc(-c2cc(C)n(C3OC(CO)C(O)C(O)C3O)c(=S)c2C#N)cc1 (stereo not drawn)
inactive: [1] 23.9% | [2] 8.15% | [3] -9.05% | [4] -19.1% | [5] -0.6% | [6] 13.7%

CNCCS(=O)(=O)O
inactive: [1] 13.9% | [2] -3.05% | [3] 1.7% | [4] -6.3% | [5] 13.6% | [6] 9.25%

C#CC(C)OC(=O)Nc1ccccc1 (stereo not drawn)
inactive: [1] 28.6% | [2] -22.2% | [3] 3.4% | [4] -3.95% | [5] -7.65% | [6] -8.3%

COc1ccc(NC(=O)c2oc3cc(O)ccc3c(=O)c2C)c([N+](=O)[O-])c1
inactive: [1] 0.65% | [2] -1.8% | [3] 11.5% | [4] 11.9% | [5] -15.2% | [6] 2.2%

CNc1ccc(OC)cc1S(=O)(=O)c1ccccc1[N+](=O)[O-]
inactive: [1] 2.25% | [2] -35.4% | [3] 35.6% | [4] 18.7% | [5] 4.75% | [6] -22.2%

CC(NNC(=S)N1CCN(c2ccccn2)CC1)c1cccc[n+]1[O-] (stereo not drawn)
inactive: [1] 9.6% | [2] 5.4% | [3] 3.8% | [4] -11.2% | [5] 6.55% | [6] 11.9%

COc1cc(/C=C/C(=N\NC(=S)NN)c2sc(NNC(C)=O)nc2C)ccc1O
inactive: [1] 22.5% | [2] -4.5% | [3] 21.7% | [4] 9.1% | [5] 15.5% | [6] 19.2%

CC(NC(=O)C(N)CC(=O)O)C(=O)OC12CC3CC(CC(C3)C1)C2 (stereo not drawn)
inactive: [1] -55.5% | [2] -62.4% | [3] -22.6% | [4] -0.95% | [5] 12.7% | [6] -10.8%

O=C(CC(c1ccccc1)N1CCCCC1)OC(c1ccccc1)c1ccc(Br)cc1 (stereo not drawn)
inactive: [1] 12.9% | [2] 4.05% | [3] 11.6% | [4] 7.95% | [5] 6.4% | [6] 2.8%

CC1(C)CCCCC1=O
inactive: [1] -0.15% | [2] -1.8% | [3] 7.1% | [4] 22.1% | [5] 26.1% | [6] -14.3%

c1ccc(CNc2ncncc2-c2ccccc2)cc1
inactive: [1] 2.75% | [2] 3.85% | [3] 17.4% | [4] 9.1% | [5] 1.6% | [6] 5.15%

CC(=O)NC1CON(C(C)=O)C1=O (stereo not drawn)
inactive: [1] 2.75% | [2] 0.65% | [3] -9.85% | [4] -54.4% | [5] 2.7% | [6] -6.75%

CCSc1sc(=Nc2ccc(N=c3sc(C)c(SC)s3)cc2)sc1-c1ccc(C)cc1
inactive: [1] -33.6% | [2] -0.75% | [3] -11.2% | [4] -39.1% | [5] 2.25% | [6] -5.2%

O=Cc1cccc2c([N+](=O)[O-])cccc12
inactive: [1] 55.5% | [2] 19.5% | [3] 32.6% | [4] 6.95% | [5] -1.9% | [6] 49.5%

CCc1ccccc1Cc1ccccc1
inactive: [1] 1.8% | [2] -4.75% | [3] -0.2% | [4] 4.65% | [5] -1.55% | [6] 10.7%
